HP1b binding inh = blocks HP1-beta chromodomain binding to methylated histone tails | P83916 | AlphaScreen HP1-beta / biotin-H3K9me3 peptide binding | Potency, µM (highest dose often 114 µM), for inactives: top-dose activity change, negative = inhibition, actives largely listed as inhibitors | 390,000 tested, 0.56% active | AID 540317; further: nearly all actives have a fitted effect of over 70% in size
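HP1-beta protein (50 nM final) preincubated 30 min at room temperature with biotinylated H3(1-18)K9me3 peptide (50 nM) in PBS pH 7.4, 0.01% Tween-20, then compound added for 30 min. AlphaScreen streptavidin donor/nickel chelate acceptor beads (10 ug/mL final), 30 min dark, luminescence read.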
L3MBTL1 block = L3MBTL1 (human) inhibition; Q9Y468; AlphaScreen L3MBTL1–H3K9me1 peptide binding; Potency, µM (top dose mostly 57.1 µM), for inactives: top-dose activity, negative = inhibition, most hits filed as inhibitors; 230,000 tested, 0.66% active; AID 485360; further: on the % scale 0 is the no-effect control and ±100 the full control effect; nearly all actives have a fitted effect of over 60% in size
Target sequence (Q9Y468 whole entry, looked up): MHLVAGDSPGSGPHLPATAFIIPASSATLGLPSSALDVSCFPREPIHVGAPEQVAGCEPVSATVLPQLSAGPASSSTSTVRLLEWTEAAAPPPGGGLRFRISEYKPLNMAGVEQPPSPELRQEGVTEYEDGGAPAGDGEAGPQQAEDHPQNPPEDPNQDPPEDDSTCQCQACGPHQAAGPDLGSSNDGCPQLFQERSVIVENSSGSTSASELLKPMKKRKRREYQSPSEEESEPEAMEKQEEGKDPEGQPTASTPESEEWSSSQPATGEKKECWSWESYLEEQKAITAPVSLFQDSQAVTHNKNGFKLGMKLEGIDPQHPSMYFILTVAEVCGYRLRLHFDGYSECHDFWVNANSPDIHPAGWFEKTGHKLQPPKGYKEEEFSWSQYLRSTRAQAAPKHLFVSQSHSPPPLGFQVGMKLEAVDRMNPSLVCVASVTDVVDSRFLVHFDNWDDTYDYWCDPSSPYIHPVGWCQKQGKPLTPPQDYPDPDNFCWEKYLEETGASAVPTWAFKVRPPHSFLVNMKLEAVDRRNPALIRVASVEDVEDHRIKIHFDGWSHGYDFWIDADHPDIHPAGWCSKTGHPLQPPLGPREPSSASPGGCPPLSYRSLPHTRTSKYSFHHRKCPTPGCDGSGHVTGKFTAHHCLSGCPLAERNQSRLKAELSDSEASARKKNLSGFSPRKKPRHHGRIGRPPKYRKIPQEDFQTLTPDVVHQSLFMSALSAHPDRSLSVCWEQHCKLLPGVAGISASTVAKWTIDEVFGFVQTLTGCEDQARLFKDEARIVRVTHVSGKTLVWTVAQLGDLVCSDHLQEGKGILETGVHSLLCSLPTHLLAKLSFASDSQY
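Read-out is AlphaScreen signal from streptavidin donor and nickel chelate acceptor beads (10 ug/mL final each) bridging L3MBTL1 (50 nM) and biotinylated K9-monomethylated H3(1-15) peptide (75 nM), after 30 min compound exposure at room temperature.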
G9a block = G9a (human) methyltransferase inhibition | 350,000 tested, 8.8% active | Potency, µM (highest dose often 102 µM), inactives show at the top dose activity, negative = inhibition, most hits filed as inhibitors | G9a H3K9 monomethylation, AlphaScreen, 2 h | AID 504332; further: on the % scale 0 is the no-effect control and ±100 the full control effect; nearly all actives have a fitted effect of over 75% in size
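Quantitative HTS format: methyltransferase activity on a biotin-tagged H3K9 peptide is measured by AlphaScreen, using a rabbit anti-monomethyl-H3K9 antibody with streptavidin donor and anti-IgG acceptor beads. Final levels are 20 nM enzyme, 500 nM peptide, 20 uM SAM; 2 h RT.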
JMJD2A Tudor inh = JMJD2A Tudor domain (human) inhibition; 390,000 tested, 4.4% active; AlphaScreen JMJD2A-Tudor / H3K4me3 peptide binding; O75164; Potency, µM (series often up to 114 µM), inactives show at the highest dose activity change, negative = inhibition, most hits filed as inhibitors; further: on the % scale 0 is the no-effect control and ±100 the full control effect; nearly all actives have a fitted effect of over 50% in size
Sfp PPTase inh = inhibitors of Bacillus subtilis Sfp phosphopantetheinyl transferase; 310,000 tested, 3.5% active; Potency, µM, without a hit: largest response in the series, negative = inhibition, hits mostly inhibitors; Biochemical Sfp PPTase activity, qHTS; Q9F4F7; AID 1490;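 further: the enzyme is Sfp with the accession as filed and its product quenches rhodamine fluorescence; 0% = enzyme reaction without inhibitor and -100% = no enzyme wells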
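Fluorescence-quenching assay with 15 nM Sfp, 5 uM rhodamine-CoA and 12.5 uM BHQ-2-labelled ybbR peptide in pH 7.6 Hepes/MgCl2 buffer. Enzyme was pre-incubated with compound for 15 min at room temperature. Rate was taken from the 30-min fluorescence change (525/598 nm).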
BAZ2B block = inhibitors of human BAZ2B bromodomain; Potency, µM (doses to about 114 µM), inactives show at the highest dose activity change, negative = inhibition, actives largely listed as inhibitors; 360,000 tested, 4.4% active; AlphaScreen BAZ2B-H3K14Ac peptide displacement; Q9UIF8; further: on the % scale 0 is the no-effect control and ±100 the full control effect; nearly all actives have a fitted effect of over 60% in size
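In this displacement format the biotinylated H3(5-23) peptide acetylated at Lys14 serves as ligand at 50 nM, with BAZ2B at 50 nM in PBS pH 7.4 containing 0.01% Tween-20. Donor and acceptor beads are 10 ug/mL final.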
Active calls of the source: *; ? = inconclusive; · = not tested or not shown; ! = not active in a repeat; [ ] = remark or other dose. Rows were chosen to be rich in hits. Some 12% of all compounds tested hit in one or more screens of this group. The call rests on the fitted dose curve; in most records, active means well fitted curve in the direction sought with a large enough effect; inconclusive means small, poorly fitted or top-dose-only effect, or another doubt; inactive means no such curve, though single readings can be large; an effect the other way counts as inactive or inconclusive. Potency means the concentration at half of the fitted maximal effect.

SMILES	HP1b binding inh	L3MBTL1 block	G9a block	JMJD2A Tudor inh	Sfp PPTase inh	BAZ2B block
COc1ccc(/C=C2\SC(=S)N(CCC(=O)N(CCO)Cc3ccccc3)C2=O)cc1OC	-11%	·	-8%	-34%	13%	-1%
CC1CCN(S(=O)(=O)c2ccc(NC(=O)Cc3cccs3)cc2)CC1	1%	·	?	50µM*	2%	?
C/C(=N\NC(=O)c1cc(C)nc2ccccc12)c1ccco1	27%	-3%[11.4 µM]	3%	-16%	12%	-29%
CC1CN(C(=O)N2CCC(C(=O)NCc3cccs3)CC2)c2cc(Cl)ccc2O1 (stereo unspecified)	?	·	?	-32%	·	?
O=C(CSc1nnnn1C1CCCCC1)Nc1ccccc1F	49%	3%	·	-3%	22%	-28%
CN(CC(=O)Nc1ccc(F)c(F)c1F)C(=O)c1cc(-c2ccncc2)nc2ccccc12	-4%	-6%	56µM*	-28%	·	-7%
N#Cc1c(C(F)(F)F)cc(-c2cccs2)nc1SCC(=O)Nc1cccc(C(F)(F)F)c1	28%	·	10%[59 µM]	-1%	·	1%
C=CCn1c(Cc2ccc(OCC)cc2)nnc1SCC(N)=O	33%	2%	-3%[12.7 µM]	-6%	15%	7%
O=C(CSC1=Nc2ccccc2N=C(c2ccc(F)cc2)C1)Nc1ccc(Cl)cc1	24%[57 µM]	·	-23%[59 µM]	0%	·	-1%
Cc1ccc(C(=O)/C=C/c2cc(Br)cc(Br)c2O)o1	-19%	·	35µM*	?	?	?
CC(C)(C)c1cccc(S(=O)(=O)N2CCN(c3nc(-c4cccs4)nc4ccccc34)CC2)c1	32%	·	·	-17%	·	·
CC1=NN(c2ccccc2)C(=O)/C1=C\c1ccc(Oc2ccc([N+](=O)[O-])cc2[N+](=O)[O-])cc1	?	?	45µM*	40µM*	-6%	40µM*
O=C(N/N=C/c1ccc(-c2ccccc2C(=O)O)o1)c1cccs1	5%	25µM*	8.9µM*	89µM*	50µM*	56µM*
CCN(CCCNC(=O)CNC(=O)c1nn(-c2ccc(OC)cc2)c(=O)c2ccccc12)c1cccc(C)c1	-20%	·	32µM*	?	13%	-39%
CCC[n+]1cn(/C(C(=S)Nc2cccc(Cl)c2C)=C(/[O-])c2ccc(OC)c(OC)c2)c2ccccc21	-19%	-17%	40µM*	?	3%	?
COc1ccccc1N1CCN(C(=O)c2ccc(C(C)(C)C)cc2)CC1	-25%	-1%	12%[59 µM]	3.2µM*	-7%	-4%
O=S1(=O)N=C(N/N=C/c2ccccn2)c2ccccc21	35%	?	16%	79µM*	6%	35µM*
CSc1nc(-c2ccco2)cc(C(F)(F)F)c1C#N	-7%	10%	25µM*	-2%[57.1 µM]	1%	13%
O=C(NCc1ccccn1)C(=O)NCc1ccccn1	53%	·	-6%	-6%	56µM*	29%
COc1ccc(NC2c3ncccc3C(=O)N2Cc2ccccc2)c(OC)c1 (stereo unspecified)	-15%	-27%	13µM*	25µM*	-9%	?
O=C(O)CN1C(=O)/C(=C\c2cc(Br)ccc2OCc2ccccc2F)SC1=S	-11%	·	40µM*	50µM*	-19%	56µM*
COc1ccc(C2C=C(c3ccccc3)Nc3nc(NC(C)=O)nn32)cc1 (stereo unspecified)	27%	·	?	-10%	-7%	50µM*!
Cc1ccc(-n2c(CCC(=O)O)ccc2-c2cccs2)cc1Cl	1%	·	13µM*	?	·	?
COc1ccc2ccccc2c1CN1CCN(Cc2ccccc2)CC1	-4%	-2%	?	-33%	13%	?
COc1cc(/C=C2\C(=N)N3N=C(C(C)C)SC3=NC2=O)ccc1OCCOc1ccc(NC(C)=O)cc1	61%	·	?	-13%	1%	-15%
SMILES	HP1b binding inh	L3MBTL1 block	G9a block	JMJD2A Tudor inh	Sfp PPTase inh	BAZ2B block
O=C(NCCNC(=O)c1ccccc1[N+](=O)[O-])c1ccccc1[N+](=O)[O-]	25%	·	·	-4%	·	·
Nc1cccc(Nc2ccccc2)c1	1%	-12%	·	-12%	-9%	?
CCn1c(SCC(=O)c2ccc(O)c(O)c2)nnc1-c1ccccc1OC	?	?	?	28µM*	-21%	79µM*
CCOC(=O)C1CCN(S(=O)(=O)c2ccc(-c3nc4ccccc4s3)s2)CC1	39%	-11%	35µM*	-23%	0%	-34%
COc1ccc(S(=O)(=O)NCCc2sc3nc(-c4ccc(C)cc4)nn3c2C)cc1C	17%	·	7%[59 µM]	-22%	·	-14%
CC(C)(C)N1C(=O)Cc2c1nc(N)c1c(N)nc(N3CCCCC3CO)c(C#N)c21 (stereo unspecified)	?	?	7.9µM*	50µM*	-12%	40µM*
O=C(NC(=S)Nc1cccc(O)c1)c1ccco1	14%	-1%	50µM*	-17%	?	-20%
Cc1ccc(NC(=O)C2=C(O)c3sccc3N(C)S2(=O)=O)cc1	17%	2%	-9%[12.7 µM]	?	18%	1%
CCCc1cc(C(=O)OC)c(NC(=O)CCCC(=O)O)s1	19%	4%	-8%	1%	12%	-10%
O=C(/C=C/c1ccc([N+](=O)[O-])cc1)NCc1ccccn1	30%	10%	-11%	-7%	9%	-7%
NC1(C(=O)O)CC(C(=O)O)C1 (stereo unspecified)	·	·	4%[59 µM]	·	50µM*	·
Cc1[nH]n(C(N)=S)c(=O)c1N=Nc1ccccc1C(F)(F)F	10%	·	?	?	?	-36%
CC(=O)N1c2ccc(S(=O)(=O)N3CCCCCC3)cc2CC1C(=O)NCc1cccc(C)c1 (stereo unspecified)	32%	·	0%[12.7 µM]	1%	·	-9%
Nc1c(Cl)ncnc1N/N=C/c1ccc(O)cc1	2%	·	8%[59 µM]	-18%	56µM*	?
COc1cc(NC(=S)N2CCN(C(=O)c3ccco3)CC2)c(OC)cc1Cl	-29%	-9%	?	?	56µM*	-1%
COc1ccccc1CN1CCN(Cc2ccco2)CC1	?	·	45µM*	4µM*	?	25µM*
COc1ccc(NC(=O)NCCN2CCc3ccccc3C2)cc1	16%	-2%	?	20µM*	-9%	2%
O=C1Nc2ccccc2C1=Nc1ccc(F)cc1	?	·	-9%	-24%	20%	-4%
COC(=O)c1cc(NS(=O)(=O)c2ccc(N3CCC(C)CC3)c([N+](=O)[O-])c2)cc(C(=O)OC)c1	50µM*	-22%	?	22µM*	11%	?
CCC(C)NCCOCCOc1ccc(F)cc1 (stereo unspecified)	?	·	?	3.2µM*	-9%	?
